Several values for one entry are separate records, joined by “and”; a condition that tells them apart may be missing. Identical values can stand only once. In all, about 16,000 compounds went through this assay and about 4,000 (25%) were called active. Another 26% or so got no clear call; they are omitted. The call rests on the fitted dose curve; in most records, active means well fitted curve in the direction sought with a large enough effect; inconclusive means small, poorly fitted or top-dose-only effect, or effect the other way; inactive means no such curve, though single readings can be large or run the other way. Not all results are given here.
target: Cytochrome P450 2C9 (Homo sapiens) (UniProt P11712); experiment: Cytochrome panel assay with activity outcomes; details: recombinant CYP, pro-luciferin dealkylation, luminescence, p450-cyp2c9; series mostly up to 57.1 µM; activity, negative = inhibition: at the top concentration
Procedure: The P450 gene superfamily is involved in the metabolism and clearance of xenobiotics. This assay used various human CYP P450 isozymes to measure the dealkylation of various pro-luciferin substrates to luciferin. The luciferin is then measured by luminescence after the addition of a luciferase detection reagent. Pro-luciferin substrate concentration in the assay was equal to its KM for its CYP P450 isozyme. Inhibitors and some substrates limit the production of luciferin, and decrease measured luminescence.
NCGC Assay Protocol Summary:
1, Reagent, 2 uL, Isozyme and Pro-Luciferin
2, Library compounds, 23 nl, 40 uM to 0.24 nM dilution series
3, Controls, 23 nl, Isozyme specific inhibitor
4, Reagent, 2 uL, NADPH regeneration solution
5, Incubation time, 60 min, Isozyme specific temperature
6, Reagent, 4ul, Detection reagent
7, Incubation time, 20 min, Isozyme specific temperature
8, Detection, 1 sec, ViewLux luminescent read
The luciferase-based P450-GloTM Screening Systems were obtained from Promega (Madison, WI) for CYP 1A2 (V9770), CYP 2C9 (V9790), CYP2 C19 (V9880), CYP 2D6 (V9890), and CYP 3A4 Luciferin-PPXE (V9910) and were adapted for 1,536-well microplates and an automated protocol. The control compounds furafylline for 1A2 (F124), sulfaphenazole for CYP 2C9 (S0758), ketoconazole for CYP 2C19 (K1003), quinidine for 2D6 (Q3625), and ketoconazole for 3A4 (K1003) were purchased from Sigma Aldrich (St. Louis, MO). Recombinant P450 enzymes were obtained from baculovirus constructs expressed in insect cells (BD/Gentest).
Medium-binding white solid Kalypsys plates used. Mixtures kept on ice. 1A2: 10 nM 1A2, 100 uM Luc-ME, 100 mM KPO4; 2C9: 10 nM 2C9, 100 uM Luc-H, 25 mM KPO4; 2C19: 5 nM 2C19, 10 uM Luc-H EGE, 50 mM KPO4; 2D6: 5 nM 2D6, 30 uM Luc-ME EGE, 100 mM KPO4; 3A4: 10 nM, 25 uM Luc-PPXE. All amounts are reflected in their final concentration, working concentration is 2x.
NADPH regeneration solution: 1.3 mM NADP+, 3.3 mM glucose-6-phosphate, 3.3 mM MgCl2, 0.4 U/mL glucose-6-phosphate dehydrogenase for all isozymes, 200 mM KPO4 for 3A4. Mixture prepared at RT but kept on ice during automated run.
RT incubation in auxilliary plate hotel for 1A2, 2D6, and 3A4; 37C for 2C9 and 2C19.
Keywords: P450, CYP1A2, CYP2C19, CYP2C9, CYP2D6, CYP3A4, Luciferase, MLSMR, MLSCN, NIH Roadmap, qHTS, NCGC
On the % scale 0 is the no-effect control and ±100 the full control effect.

Sequence of Cytochrome P450 2C9 (Homo sapiens) (P11712 whole entry, looked up): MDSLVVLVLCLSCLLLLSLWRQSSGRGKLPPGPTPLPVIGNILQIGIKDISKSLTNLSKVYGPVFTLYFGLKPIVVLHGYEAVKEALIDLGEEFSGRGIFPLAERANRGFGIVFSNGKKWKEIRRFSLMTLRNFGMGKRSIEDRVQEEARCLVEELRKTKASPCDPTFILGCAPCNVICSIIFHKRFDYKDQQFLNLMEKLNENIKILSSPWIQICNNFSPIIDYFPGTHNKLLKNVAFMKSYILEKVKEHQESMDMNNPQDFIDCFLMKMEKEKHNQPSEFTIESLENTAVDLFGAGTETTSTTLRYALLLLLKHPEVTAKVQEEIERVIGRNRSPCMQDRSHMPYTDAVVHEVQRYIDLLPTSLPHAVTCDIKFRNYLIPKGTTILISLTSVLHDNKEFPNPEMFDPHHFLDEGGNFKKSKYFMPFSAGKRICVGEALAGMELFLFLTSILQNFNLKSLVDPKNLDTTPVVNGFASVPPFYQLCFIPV

Row | SMILES | activity, negative = inhibition | AC50
1 | Cc1ccccc1Cn1cc(NC(=O)CSc2nc3c(c(C(F)(F)F)n2)CCc2ccccc2-3)cn1 |  | 1.78 µM (active)
2 | CN(C)Cc1ccccc1-c1nccc(NCc2cccs2)n1 | 13.4% [at 2.29 µM] (inactive) | 
3 | CCCC(=O)Nc1c(C)n[nH]c1C | -15.9% (inactive) | 
4 | CC[C@H]1C(=O)OC[C@H]1Cc1cncn1C | -28.6% [at 25.6 µM] (inactive) | 
5 | Cc1cc(C)c(S(=O)(=O)Nc2cccc(C(F)(F)F)c2)c(C)c1 | -21.9% (inactive) | 
6 | CC(=O)N1CCC2(CCCN(c3ccccc3)C2)CC1 | -26% (inactive) | 
7 | CCCOc1ccc(C(=O)NC(=S)Nc2nc3ccc(C)cc3s2)cc1 | -22.2% (inactive) | 
8 | CC(C)Oc1ccc(C(=O)Nc2ccc(NC(=O)c3ccco3)c(Cl)c2)cc1 |  | 14.1 µM (active)
9 | C/C=C\C[C@@H](C)[C@@H](O)[C@H]1C(=O)N[C@@H](CC)C(=O)N(C)CC(=O)N(C)[C@@H](CC(C)C)C(=O)N[C@@H](C(C)C)C(=O)N(C)[C@@H](CC(C)C)C(=O)N[C@@H](C)C(=O)N[C@H](C)C(=O)N(C)[C@@H](CC(C)C)C(=O)N(C)[C@@H](CC(C)C)C(=O)N(C)[C@@H](C(C)C)C(=O)N1C |  | inactive
10 | COc1ccc(NC(=O)c2ccc(-c3ccc(-c4noc(C)n4)cc3C)cc2)cc1OCCN(C)C | -5.88% (inactive) | 
11 | CCOC(=O)c1[nH]c2ccc(OC)cc2c1NC(=O)c1ccc2c(c1)OCO2 |  | 14.1 µM (active)
12 | COc1cccc(-c2nc(NC3CCNCC3)c3ccccc3n2)c1 | 11.6% [at 2.29 µM] (inactive) | 
13 | N[C@H](CCCC(=O)O)C(=O)O | -23.2% (inactive) | 
14 | CC(NC(=O)CCSc1nc(-c2ccc3c(c2)OCO3)cc(C(F)(F)F)n1)c1ccccc1 (stereo not drawn) |  | 2 µM (active)
15 | O=C(CSc1ccccn1)Nc1nc2ccc(Br)cc2s1 |  | 7.08 µM (active)
16 | O=c1cnc2cnc(Oc3ccccc3)nc2n1Cc1ccc(F)cc1 |  | 15.8 µM (active)
17 | COC(=O)N1CCC2(CC1)CN(c1ccccn1)C2 | 0.409% (inactive) | 
18 | COc1ccc(C(=O)[C@H](Br)[C@H](Br)C(=O)O)cc1 | -11.2% [at 11.4 µM] (inactive) | 
19 | CCN1C(=O)[C@H]2[C@@H]3[C@H](O)C=CC(=O)[C@H]3CC[C@H]2C1=O | 17.9% [at 11.4 µM] (inactive) | 
20 | CO[C@@H]1COC(=O)C/C=C\[C@@H](C)[C@@H]2C=C[C@H](O)[C@@H](COC(=O)CCC[C@H]1C)O2 | -8.54% [at 11.4 µM] (inactive) | 

Row | SMILES | activity, negative = inhibition | AC50
21 | O=C(O)/C=C\C(=O)Nc1ccc2c(c1)-c1ccccc1C2 | -10.9% [at 11.4 µM] (inactive) | 
22 | N[C@@H](Cc1ccccc1)C(=O)O | 13.9% [at 11.4 µM] (inactive) | 
23 | c1ccc(CSc2nnc3c4ccccc4c4ccccc4c3n2)cc1 | -1.66% [at 11.4 µM] (inactive) | 
24 | CC[N+](CC)(CC)CCOc1ccc(/C=C\c2ccccc2)cc1 | 15.3% (inactive) | 
25 | c1ccc(CNc2nc(-c3ccoc3)nc3ccccc23)cc1 | -16.4% [at 2.29 µM] (inactive) | 
26 | CNc1cc(OC)c(C(=O)N[C@@H]2CCN(Cc3ccccc3)[C@H]2C)cc1Cl | -7.74% (inactive) | 
27 | C[C@@H](c1ccccc1)N1C(=O)[C@H]2[C@H]3[C@H](O)[C@H](O)C/C(=N/OC[C@@H](O)COCc4ccco4)[C@H]3CC[C@@H]2C1=O | 10.7% [at 11.4 µM] (inactive) | 
28 | O=C1c2cccnc2C(O)N1C1CCCCC1 (stereo not drawn) | -10.4% (inactive) | 
29 | O=C(Oc1ccccc1)N1CCC2(CCCN(c3ccc(-c4ccccc4)cc3)C2)CC1 | 17.5% (inactive) | 
30 | CCN(CC)C(=S)SSC(=S)N(CC)CC |  | 2.51 µM (active) and 398 nM (active)
31 | COC(=O)[C@@H]1CC[C@H](C)[C@@H](c2ccc(C)cc2)N1C(=O)c1ccc(/C=N\OC[C@@H](O)COCc2ccco2)cc1 |  | 3.98 µM (active)
32 | CC(=O)NCCNc1ncnc2ccc(-c3ccccc3C#N)cc12 | -2.36% [at 2.29 µM] (inactive) | 
33 | CCc1nnc(NC(=O)c2cc(-c3ccccc3)nn2-c2ccccc2)s1 |  | 8.91 µM (active)
34 | CN(C)c1ncc2nc(-c3ccccc3)c(=O)n(Cc3ccc(F)cc3)c2n1 | -9.82% (inactive) | 
35 | N#Cc1cc2nc(O)c(O)nc2cc1[N+](=O)[O-] | -3.14% (inactive) | 
36 | CCNC(=O)NC1(C(=O)Nc2ccc3c(c2)OCCO3)CCCCC1 | -22.8% (inactive) | 
37 | CCOc1ccc(CCNC(=O)CCCN2C(=O)c3ccccc3C2=O)cc1OCC |  | 15.8 µM (active)
38 | CCOC(=O)CNc1c(-c2ccccc2)nc2ccc(Cl)cn12 |  | 2.82 µM (active)
39 | CNC(=S)NNC(=O)c1sccc1OCc1ccc(C)cc1 | -25.3% (inactive) | 
40 | FC(F)(F)c1ccccc1-c1nccc(NCc2cccs2)n1 | -24.4% [at 2.29 µM] (inactive) | 

Row | SMILES | activity, negative = inhibition | AC50
41 | Cc1cc(C(C)(C)C)c(OCCCN2CCOCC2)c(C(C)(C)C)c1 | -0.273% [at 11.4 µM] (inactive) | 
42 | O=C(NCC1CCCO1)c1ccc2c(=O)n(Cc3ccco3)c(SCC(=O)N3CCCC3)nc2c1 (stereo not drawn) |  | 2.24 µM (active)
43 | CCc1cc2c(Sc3nc4ccccc4s3)ncnc2s1 |  | 11.2 µM (active)
44 | Cn1c(=O)n(CCC(=O)O)c2ccccc21 | 23.1% (inactive) | 
45 | Cc1cnc(CNc2cc(-c3ccoc3)ncn2)cn1 | 10.6% [at 2.29 µM] (inactive) | 
46 | O=C(c1ccccc1-c1nc(-c2ccccc2)no1)N1CCOCC1 |  | 14.1 µM (active)
47 | Cc1nc2cnc(Nc3ccccc3)nc2n(C2CC2)c1=O | -16.5% (inactive) | 
48 | CCOC(=O)C1=C(O)C(=O)N(Cc2ccccc2)C1 |  | 3.98 µM (active)
49 | CN(C)c1ncc2nc(-c3ccc(F)cc3)c(=O)n(CCC#N)c2n1 | -14.9% (inactive) | 
50 | COc1cc(/C=N/Nc2snc(SC)c2C#N)cc(OC)c1OC |  | 4.47 µM (active)
51 | CCCCSc1nc(C)cc(NC(=S)Nc2ccc(OC)cc2)n1 | -28% (inactive) | 
52 | NC1(C(=O)O)CC(C(=O)O)C1 (stereo not drawn) | -10.1% (inactive) | 
53 | Cc1cccc(OCCSCc2nc3ccccc3[nH]2)c1 |  | 5.01 µM (active)
54 | COc1ccc(C(=O)/C=C(/C)N(C)C)cc1 | -8.1% (inactive) | 
55 | Cc1ccc(C)c(/C(=N\N=C(N)N)C2CC2)c1 | -5.2% [at 11.4 µM] (inactive) | 
56 | CN(C)CCNC(=O)Cn1nc(-c2ccc(Cl)cc2)ccc1=O | 20.5% (inactive) | 
57 | OC(CCCN1CCCCC1)(c1ccccc1)c1ccccc1 | -4.74% [at 25.6 µM] (inactive) | 
58 | Cc1cc(Cl)ccc1OC(C)C(=O)Nc1ccc(S(=O)(=O)Nc2cnc3ccccc3n2)cc1 (stereo not drawn) |  | 0.631 µM (active)
